Source: PubChem BioAssay (The Scripps Research Institute Molecular Screening Center)
Rows were chosen to be rich in hits. Some 3.5% of all compounds tested hit in one or more screens of this group.
FBW7 activator – human FBW7 E3 ligase activation, primary screen. Q969H0. AlphaScreen FBW7–phospho-cyclin E peptide binding, activator screen. normalized activity (activation), % at 26.1 µM. hit rate 0.13% among 650,000. AID 1259310; in the data active means normalized activity above about 1.9%;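 further: purified mutant Fbw7 with reduced substrate affinity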
GPR151 ag – activators of human GPR151 | PathHunter beta-arrestin GPR151 cells, luminescence | activation, % at 11.2 µM | hit rate 1% among 650,000; in the data active means activation above about 4.9%;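 further: 0% = median of compound wells and 100% = cells with positive control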
TEAD-YAP block – TEAD-YAP interaction inhibition. HEK-TIYL cells, TEAD-Gal4/YAP UAS-luciferase luminescence. inhibition, % at 9.12 µM. hit rate 1.4% among 640,000. AID 1259422; in the data active means inhibition above about 32%;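 further: 0% = median of test compound wells and 100% = reference inhibitor wells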
MITF inh – blocks human microphthalmia-associated transcription factor | O75030 | AlphaScreen MITF homodimerization, bead proximity signal | inhibition, % at 2.6 µM | hit rate 0.91% among 650,000; in the data active means inhibition above about 50%;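 further: 0% = vehicle wells with protein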
GPR151 conf act – confirmation of human GPR151 activators. shares compounds with GPR151 ag. GPR151 PathHunter beta-arrestin cells, luminescence, 90 min; % of EA-reagent control over plate median. activation, % at 11.2 µM. 6,700 tested, under 10 active;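 active means mean percent activation across replicates above the confirmation screen cutoff of 4.91%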
GPR119 ag – counter-screen for GPR151 activators: effect on human GPR119; shares compounds with GPR151 ag; GPR119 PathHunter beta-arrestin cells, luminescence, 90 min; 0 = compound-well median, 100 = enzyme-acceptor control; activation, % at 11.2 µM; hit rate 0.3% among 6,700; AID 1508611;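 active means mean percent activation in the counterscreen above 29.09%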;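 further: counterscreen on off-target GPR119 to flag nonselective hits from the GPR151 activator screen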
Target sequence (Q8TDV5 whole entry, looked up): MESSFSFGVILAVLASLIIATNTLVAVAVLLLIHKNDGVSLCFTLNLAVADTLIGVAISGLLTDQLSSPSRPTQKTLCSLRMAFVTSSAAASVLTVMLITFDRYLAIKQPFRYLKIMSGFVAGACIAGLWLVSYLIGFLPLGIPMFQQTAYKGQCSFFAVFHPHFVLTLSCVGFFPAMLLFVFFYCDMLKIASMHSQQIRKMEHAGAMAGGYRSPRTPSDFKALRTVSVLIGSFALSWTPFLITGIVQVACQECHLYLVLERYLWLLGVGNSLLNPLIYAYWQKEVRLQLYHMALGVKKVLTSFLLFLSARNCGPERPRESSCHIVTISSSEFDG
Active calls of the source: *; . = not tested or not shown; ! = repeats disagree.

SMILES | FBW7 activator | GPR151 ag | TEAD-YAP block | MITF inh | GPR151 conf act | GPR119 ag
COc1ccc(OC)c(NC(=O)CC(Cc2ccc(Cl)cc2)C(=O)O)c1 (stereo not drawn) | 0 | 5.2* | 6 | 8 | 0 | -7
Cc1nn(C)c(C)c1-c1cncc(C(=O)NC2CCN(Cc3ccccc3)CC2)c1 | 0 | 5.5* | 2 | -7 | 1 | -2
CCOC(=O)C1CCN(c2c(NCc3ccc(N(C)C)cc3)c(=O)c2=O)CC1 | 0 | 1 | 1 | 5 | . | .
CC1=NN(c2ccc(I)cc2)C(=O)/C1=C\c1ccc(O)c([N+](=O)[O-])c1 | 0 | 0 | -1 | -3 | . | .
O=C(O)C(O)C(O)C(O)C(O)C(=O)O (stereo not drawn) (tested in a mixture with another compound) | 0 | 0 | . | -4 | . | .
O=C1N(C2Cc3ccccc3C2)C[C@@H]2C[C@@H](c3cccc(-n4cccn4)c3)N3CCC[C@@]123 | 0 | 6.3* | 1 | -6 | 1 | 1
Cc1ccc(OCCN(C)Cc2ccc(OCC(O)CN(C)C)cc2)cc1 (stereo not drawn) | 0 | 9.9* | 13 | 9 | 0 | 7
O=C(NCc1ccco1)/C(=C/c1ccc(Cl)cc1)NC(=O)c1ccccc1 | 0 | 0 | 5 | 3 | . | .
CC1CC(OC(=O)C(O)c2ccccc2)CC(C)(C)C1 (stereo not drawn) | 0 | 6.6* | 1 | -9 | 1 | -2
CCN(CC)S(=O)(=O)c1cccc(C(=O)NN)c1 | 0 | 5.5* | -11 | -3 | 0 | -9
CC(C)(C)C(=O)COC(=O)CCC(=O)c1cccs1 | 0 | 6.1* | -10 | 6 | 0 | 8
Cc1cc(C(=O)Nc2ccc(F)cc2F)ccc1[N+](=O)[O-] | 0 | 5.2* | -40 | 16 | 0 | -5
CC(C)(C)CC(=O)NCCCS(=O)(=O)N1CCN(c2ccc(F)cc2)CC1 | 0 | 6.6* | 13 | 10 | 1 | 1
COc1ccc(C(=O)NCCC(=O)NCCCC(=O)O)cc1 | 1 | 2 | 0 | -10 | . | .
CCOc1cccc(CN2CCCCCC2)c1O | 0 | 0 | -1 | 10 | . | .
CNc1nc(-c2ccccc2O)nc(-c2ccccc2O)n1 | 1 | 0 | 7 | 3 | . | .
CCOC(=O)c1cnc2ccc(OC)cc2c1Nc1ccccc1C(=O)O | 0 | 5.6* | -1 | -9 | 0 | -4
CN1CCN(S(=O)(=O)c2ccc(C3CCCCC3)cc2)CC1 | 0 | 5.3* | 2 | 4 | 1 | -2
O=C(c1ccc(Br)c(S(=O)(=O)N2CCCCC2)c1)N1CCCCC1 | 0 | 11* | -10 | -11 | 2 | 14
CC(C)NC(=O)C(=O)NNC(=O)c1ccc(C(C)(C)C)cc1 | 0 | 5.7* | -6 | -4 | -1 | -1
O=Cc1cc(Cl)ccc1OCCOc1ccccc1 | 0 | -1 | -48 | -3 | . | .
COc1cccc(CN2CCN(C(=O)c3cc(Br)cs3)CC2)c1 | 0 | 5.8* | -2 | -2 | 1 | 11
O=C(CSc1nc2ccc(I)cc2c(=O)[nH]1)Nc1ccccc1 | 0 | 0 | -1 | 21 | . | .
Cc1[nH]ncc1-c1ccc(NC(=O)C2COc3ccc(F)cc3C2)c(N(C)CCN(C)C)c1 (stereo not drawn) | 0 | -1 | 0 | 6 | . | .
CCOC(=O)c1cnc2cc(C(F)(F)F)ccc2c1Nc1ccc(F)cc1Cl | 0 | 1 | -1 | -19 | . | .
SMILES | FBW7 activator | GPR151 ag | TEAD-YAP block | MITF inh | GPR151 conf act | GPR119 ag
Cc1ccc(SCC(=O)O/N=C(\N)c2ccc(Cl)cc2)cc1 | 0 | 0 | 8 | 3 | . | .
COc1ccc(NC(=S)N2CCn3cccc3C2c2cc(OC)c(OC)c(OC)c2)cc1 (stereo not drawn) | 0 | -1 | 4 | 4 | . | .
Oc1ccccc1CNc1ccc2c(c1)OCCO2 | 0 | 0 | -19 | 5 | . | .
Cc1ccc(-c2cccc3cnc(NC4CCN(C(=O)N5CCCC5)C4)nc23)cn1 (stereo not drawn) | 0 | -1 | 25 | 9 | . | .
Cc1cccc(N(C(=O)Nc2ccccc2C)C2=NCCC2)c1 | 0 | -1 | 3 | 3 | . | .
COc1cc(C#N)ccc1OCC(=O)NC(C)c1ccc(F)cc1 (stereo not drawn) | 0 | 1 | 2 | 2 | . | .
CCC(C)c1ccc(NC(=O)N2CCOCC2)cc1 (stereo not drawn) | 0 | 5.4* | -57 | 12 | -1 | -8
O=C1N(C2CCCC2)C[C@@H]2C[C@@H](c3cccn3-c3nccs3)N3CCC[C@@]123 | 0 | 6.4* | 4 | 6 | 1 | 5
COc1ccc(OCC#CCNC(C)(C)C)cc1 | 0 | 8.7* | 5 | 9 | 1 | -6
COc1c(C)cccc1C(=O)NC(=S)Nc1sc2c(c1C(N)=O)CCC2 | 0 | 0 | -6 | -11 | . | .
Cc1cccc(OCC(O)CN2CCCCCC2)c1C (stereo not drawn) | 0 | 9.8* | 4 | 1 | 0 | -2
C=CCc1ccccc1OCCOCCNCCOC | 0 | -1 | 12 | 10 | . | .
COc1ccc(Br)cc1/C=N/NC(=O)CNc1ccccc1C | 0 | 0 | -4 | -7 | . | .
CCN(CC)S(=O)(=O)c1ccc(-c2csc(=Nc3ccc(F)cc3)n2CCc2ccc(OC)cc2)cc1 | 0 | 0 | -2 | 16 | . | .
Cc1ccc(N(CC(=O)N2CCOCC2)S(=O)(=O)c2ccccc2)cc1 | 0 | 9.1* | 9 | 8 | 0 | -6
CCN1CCN(c2ccc(NC(=O)c3ccc(Br)cc3)cc2)CC1 | 1 | 0 | -7 | 11 | . | .
Cc1cc(N2CCOCC2)nc(NCc2ccccc2)n1 | 0 | 1 | 7 | 13 | . | .
COc1ccc(OC)c(NC(=O)CCNS(=O)(=O)c2ccc3c(c2)oc(=O)n3C)c1 | 0 | 5.1* | -2 | 2 | 1 | 4
COC(=O)c1ccccc1NC(=O)C(=O)NCc1ccccn1 | 0 | 0 | -12 | -19 | . | .
CCS(=O)(=O)N1CCN(Cc2cc(OC)c(O)c(OC)c2)CC1 | 0 | 1 | 9 | 37 | . | .
COc1cccc(CC2(CO)CCN(C(=O)CN3CCCC(c4ccccc4)C3)CC2)c1 (stereo not drawn) | 0 | 5.2* | 0 | 7 | 0 | 5
Cc1c(Cl)ccc(OCCN2CCNCC2)c1C | 0 | 0 | -1 | 11 | . | .
C[C@H]1C(=O)N2CCN(Cc3nc(-c4ccccc4)cs3)C[C@@H]2C(=O)N1C | 1 | -1 | 4 | -14 | . | .
